Results: PubChem BioAssay (Tox21)
Values without a mark were called inactive. Activity calls are given as the source filed them. Calls come from the whole dose curve; as a rule, active = well fitted curve in the direction sought with a large enough effect in the repeat runs; inconclusive = weak or mixed curves; inactive = flat fitted curve, though single readings scatter.

Assay: qHTS assay to test for compound auto fluorescence at 535 nm (green) in HepG2 cell free culture (AID 720686)
Conditions: Cell-free medium, green autofluorescence 485/535 nm; series mostly up to 91.3 µM; fluorescence, % of fluorescein control: at the top concentration
From the text: U.S. Tox21 Program National Center for Advancing Translational Sciences [NCATS] NIH Chemical Genomics Center [NCGC] U.S. Environmental Protection Agency [EPA] National Institutes of Environmental Health Sciences [NIEHS] National Toxicology Program [NTP] U.S. Food and Drug Administration [FDA] Tox21 Assay Overview: Compound auto fluorescence often interferes with screening of the compound library against various biological targets and signaling pathways. Some of these compounds may have fluorophoric properties. Such properties may interfere with the assay outputs resulting in false positives and/or negatives. To decrease such complications and ensure the compound activities are relevant in terms of biological response, the Tox21 10K compound library was screened for auto fluorescence. From the fluorophores used as reporter signals in our screening assays, the auto fluorescence equivalencies of compounds against three fluorophores have been evaluated: Triamterene, Fluorescein and Rose Bengal sodium for blue, green and red fluorescence, respectively. The fluorescence intensities were measured using Excitation/Emission wavelengths at 405/460nm, 485/535nm and 540/590nm for blue, green and red labels, respectively. This assay includes the green fluorescence data.
Tox21 Assay Protocol Summary: 5 uL of culture medium (MEM containing 10% FBS) per well was dispensed into black wall/clear bottom 1536-well plates using a Multidrop Combi Dispenser (ThermoFisher Scientific, Waltham, MA). After 23 nL compound or DMSO vehicle was transferred into assay plate by a pintool work station (Kalypsys, San Diego, CA), fluorescence intensities in the assay plates were measured by an Envision (PerkinElmer, Shelton, CT) plate reader using three labels for measuring blue, green and red fluorescence at […] 460, 535 and 590nm respectively.
% is set by controls: 0 for no effect and ±100 for the full control effect.

Compound	outcome	fluorescence, % of fluorescein control [%]
CN(C)c1cccc(O)c1	inactive	–
OCC1CCCO1 (stereo not given)	inactive	–
C=C1C2CCC(C2)C1(C)C (stereo not given)	inactive	–
Cc1ccc(C)c(C)c1	inactive	–
O=[N+]([O-])c1cccc(Cl)c1	inactive	–
COC(=O)c1ccc(C(=O)OC)cc1	inactive	–
CS(=O)(=O)Nc1ccc([N+](=O)[O-])cc1Oc1ccccc1	inactive	–
CC1Cc2ccccc2N1NC(=O)c1ccc(Cl)c(S(N)(=O)=O)c1 (stereo not given)	inactive	–
CC1=C(/C=C/C(C)=C/C=C/C(C)=C/CO)C(C)(C)CCC1	inactive	–
CC(=O)Nc1ccc(C(=O)O)cc1	inactive	–
Cc1ccc(C(=O)O)o1	inactive	–
C=C(C)C(=O)OCCC[Si](OC)(OC)OC	inactive	–
C=C(C)C(=O)OCCCCCCCCCCCC	inactive	–
C=C(C#N)C(=O)OCC	inactive	–
C=C(C)C(=O)OCC(CC)(COC(=O)C(=C)C)COC(=O)C(=C)C	inactive	–
Oc1ccc2ccccc2c1N=Nc1ccccc1	inactive	–
O=S(=O)(O)c1cc(S(=O)(=O)O)c2c(N=Nc3ccccc3)c(O)ccc2c1	inactive	–
O=C(O)c1ccc([N+](=O)[O-])cc1	inactive	–
NC(=O)NNc1ccccc1	inactive	–
O=C1CCCCC1	inactive	–

Compound	outcome	fluorescence, % of fluorescein control [%]
C=CC(=O)OCCCCCCCC(C)C	inactive	–
COCC(C)O (stereo not given)	inactive	–
CCCCCC/C=C/CCCCCCCC(=O)O	inactive	–
O=C(O)c1cc(-c2ccccc2)nc2ccccc12	inactive	–
CC[Si](OC(C)=O)(OC(C)=O)OC(C)=O	inactive	–
CC(C)(C)C1CCC(O)CC1 (stereo not given)	inactive	–
CS(=O)(=O)c1ccc([C@@H](O)[C@@H](CO)NC(=O)C(Cl)Cl)cc1	inactive	–
CC1CC(OC(=O)c2ccccc2O)CC(C)(C)C1 (stereo not given)	inactive	–
OC1CCCC1	inactive	–
CC(C)(N=C=O)c1cccc(C(C)(C)N=C=O)c1	inactive	–
CC(C)n1c(/C=C/[C@@H](O)C[C@@H](O)CC(=O)O)c(-c2ccc(F)cc2)c2ccccc21	inactive	–
Cc1ccc(N)c(S(=O)(=O)O)c1	inactive	–
CC(=O)[C@@]1(O)CC[C@H]2[C@@H]3CCC4=CC(=O)CC[C@]4(C)[C@H]3CC[C@@]21C	inactive	–
O=c1c(-c2ccc(O)cc2)coc2cc(O)ccc12	–	-0.0014
NS(=O)(=O)c1cc2c(cc1Cl)NC=NS2(=O)=O	inactive	–
CCOC(=O)[C@H](CCc1ccccc1)N[C@@H](C)C(=O)N1Cc2ccccc2C[C@H]1C(=O)O	inactive	–
CCCCCCOC(C)=O	inactive	–
c1ccc2ccccc2c1	inactive	–
COC(=O)c1ccccc1O	inactive	–
Nc1cc(-c2ccncc2)c[nH]c1=O	inactive	–
